High-throughput results (PubChem BioAssay)
Hits are enriched below; roughly 19% of the tested compounds scored in any of these assays.
S-ASM inh: human S-ASM enzyme inhibition | 0.006% of 340,000 active | Potency, µM (doses to about 57.5 µM), for inactives: top-dose activity change, negative = inhibition, most hits filed as inhibitors | placental ASM, HMU-PC fluorogenic substrate, 60 min; note: potency is the fitted concentration of half-maximal effect
Target sequence (P17405 47-631 limits assumed): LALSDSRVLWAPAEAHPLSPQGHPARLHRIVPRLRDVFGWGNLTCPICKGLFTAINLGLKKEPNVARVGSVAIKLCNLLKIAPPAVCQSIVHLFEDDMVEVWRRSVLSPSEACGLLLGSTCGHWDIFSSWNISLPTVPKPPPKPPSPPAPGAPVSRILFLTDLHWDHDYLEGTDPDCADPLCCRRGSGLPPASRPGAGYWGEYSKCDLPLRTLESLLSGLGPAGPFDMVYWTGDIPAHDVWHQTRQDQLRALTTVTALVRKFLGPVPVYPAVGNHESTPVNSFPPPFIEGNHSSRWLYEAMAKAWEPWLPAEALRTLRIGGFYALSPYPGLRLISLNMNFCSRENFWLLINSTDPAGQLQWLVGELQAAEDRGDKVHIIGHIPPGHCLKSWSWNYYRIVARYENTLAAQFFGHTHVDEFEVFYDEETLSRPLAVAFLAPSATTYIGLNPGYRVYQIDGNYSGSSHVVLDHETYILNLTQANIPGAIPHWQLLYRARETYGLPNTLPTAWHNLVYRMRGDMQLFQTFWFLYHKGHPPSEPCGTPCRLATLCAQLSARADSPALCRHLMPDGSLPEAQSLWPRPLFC
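qHTS format. ASM enzyme prepared from human placenta hydrolyses the fluorogenic substrate HMU-PC0 (9 uM final) over 60 min at 37 °C after a 10 min compound preincubation.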
TGFb inhibitor: inhibitors of TGF-b signaling; HepG2 CAGA-GFP TGF-b/SMAD3 reporter, GFP fluorescence, 18 h; TGF-beta stimulated, 500 pg/mL final; Potency, µM (series often up to 46.1 µM), for inactives: at the top dose activity, negative = inhibition, hits mostly inhibitors; 1.2% of 410,000 active; note: potency is the fitted concentration of half-maximal effect; % is set by controls: 0 for no effect and ±100 for the full control effect; nearly all actives have a fitted effect of over 65% in size
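HEPG2 CAGA-GFP, 1000 cells/well; 2 h settle, 37 C; cpd via pin tool; TGF-b 500 pg/mL final; 18 h, 37 C; GFP imaging ex488/em500-530; %Activity normalised to -TGF-b and +DMSO controls; CRC fit, curve class.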
TDP1 cell noCPT: qHTS for Inhibitors of human tyrosyl-DNA phosphodiesterase 1 (TDP1): qHTS in cells in absence of CPT; AID 686978, 2013; Potency, µM (series often up to 46.2 µM), for inactives: at the highest dose activity change, negative = growth inhibition, usual class: inhibitors; 15% of 420,000 active; DT40 Tdp1-/- hTDP1 cells, no CPT, ATP luminescence, 48 h; note: potency is the fitted concentration of half-maximal effect; % is set by controls: 0 for no effect and ±100 for the full control effect; nearly all actives have a fitted effect of over 55% in size
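No-CPT arm: Tdp1-/-;hTDP1 DT40 cells (400/well) plus compounds, incubated ≥48 hr at 37 °C. Readout CellTiter-Glo luminescence.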
IL-1B inflam inh: blocks inflammasome-driven IL-1 beta release. THP-1 LPS/ATP IL-1B secretion, AlphaLISA, 16 h; stronger effect = lower value. activity change, % at 57.5 µM. 4.7% of 360,000 active; in the data active = activity change below about -50%; inconclusive = mostly about -30% to -49%; note: % is set by controls: 0 for no effect and ±100 for the full control effect
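THP-1 cells pretreated 1 hr with compounds (up to 57.5 uM final), then stimulated with LPS (250 ng/mL final) plus ATP (1.25 mM final); secreted IL-1B measured by AlphaLISA after 16 hr, decreased signal indicating inhibition.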
HepG2 tox: HepG2 cytotoxicity, counter-screen for TGF-b inhibitors | Potency, µM (titrated, usually from 46.1 µM), inactives show at the top dose activity change, negative = cytotoxicity, usual class: cytotoxic | HepG2 CAGA-GFP viability, ATP luminescence, 18 h | 0.76% of 410,000 active; note: potency is the fitted concentration of half-maximal effect
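CellTiter-Glo luminescence gave cytotoxicity after 18 hours at 37 degrees C. The cells were HepG2 CAGA-GFP in 1% FBS DMEM, stimulated with 500 pg/mL TGF-beta after compound addition. %Activity was normalised to no-cell wells (complete cell-killing) and DMSO (no toxicity), and curves were fitted and classified.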
TDP1 cell CPT: DT40-hTDP1 cell growth loss with CPT; chicken DT40 Tdp1-/-;hTDP1 cells + 20 nM CPT, ATP luminescence, 48 h; 12% of 420,000 active; AID 686979; Potency, µM (highest dose often 46.2 µM), without a hit: at the highest dose activity change, negative = growth inhibition, most hits filed as inhibitors; note: potency is the fitted concentration of half-maximal effect; % is set by controls: 0 for no effect and ±100 for the full control effect; nearly all actives have a fitted effect of over 55% in size
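Chicken DT40 Tdp1-/- cells stably complemented with human TDP1 were seeded at 400 cells/well in medium containing 20 nM camptothecin, exposed to pin-transferred compounds, and grown at 37 °C for at least 48 hr. Viability was read as ATP luminescence.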
Starred values were filed as active, the others as inactive; u = inconclusive; x = not tested or not shown; ! = not confirmed by another sample. Unless noted, calls come from the whole dose curve; as a rule, active = well fitted curve in the direction sought with a large enough effect; inconclusive = small, poorly fitted or top-dose-only effect, or another doubt; inactive = no such curve, though single readings can be large; an effect the other way counts as inactive or inconclusive.

SMILES	S-ASM inh	TGFb inhibitor	TDP1 cell noCPT	IL-1B inflam inh	HepG2 tox	TDP1 cell CPT
COc1cc(O)c(C(CCN2CCN(c3ccccc3)CC2)c2ccc(N(C)C)cc2)c(OC)c1 (stereo not drawn)	4%	u	21µM*	u	-18%	13µM*
Nc1ccccc1N=c1ssnc1Cl	30%	15%	u	21	-9%	u
O=C(c1ccc2c(=O)n(C3CCCC3)c(=S)[nH]c2c1)N1CCCCCC1	-4%	u	13µM*	2	-2%	15µM*
NC(=O)c1ccc(-n2nnnc2SCC(=O)Nc2ccccc2-c2ccccc2)cc1	0%	4%	16µM*	-1	-20%	u
Cc1cc(C(=O)C(=O)Nc2nncs2)c(C)n1-c1ccc(Cl)cc1	x	-30%	-28%	x	-12%	-30%
CC(=O)NCCCNC(=S)NCCCN(Cc1ccc(Cl)cc1)c1ccc(Br)cn1	x	16µM*	u	x	13µM*!	u
COc1ccc(CNC(=S)NCc2ccc(OC(C)C)cc2)cc1	-1%	-18%	u	-2	18µM*	-28%
CCCN1C(=O)C2(c3ccccc31)c1c(oc3ccc(C)cc3c1=O)C(=O)N2CCOC (stereo not drawn)	x	-3%	u	x	0%	u
O=C(COc1ccccc1C(=O)Nc1cccc([N+](=O)[O-])c1)Nc1ccc(Br)cc1	x	u	16µM*	x	-21%	7.9µM*
CCN(c1ccccc1)S(=O)(=O)c1ccc(OC)c(NC(=O)c2ccccc2OC)c1	-3%	1%	u	11	7%	21µM*
COc1ccccc1Nc1nnc(SCC2CCCCO2)s1 (stereo not drawn)	-1%	-9%	u	-16	-33%	6.5µM*
C#CCOc1ccc2c3c(c(=O)oc2c1)CCCC3	34%	0%	-18%	-20	-14%	0%
O=C(Cc1c(F)cccc1Cl)Nc1ccc(S(=O)(=O)Nc2nccs2)cc1	-3%	-24%	-8%	-10	-16%	0%
CCOC(=O)C1(CCOC)CCCCC1=O (stereo not drawn)	x	-6%	6%	-1	-15%	5%
COc1ccc2oc(C(=O)OCC(=O)NC(=O)c3ccccc3)c(C)c2c1	u	2%	7%	28	10%	-16%
Cc1ccc(Cc2c(-c3ccccc3)nc3cc(C)ccn23)cc1	x	u	18µM*	20	-30%	16µM*
Cn1c(CCN2CCCC2)nc2cc(NS(=O)(=O)c3ccc(F)cc3)ccc21	x	u	u	-56*	-38%	u
COc1ccccc1CNC(=O)CSc1ncc2c(n1)-c1ccccc1N(Cc1ccc(C)cc1)S2(=O)=O	x	15%	12µM*	x	-5%	u
CCOc1cc(/C=N/NC(=O)CNc2ccc(C)cc2)ccc1OC(=O)c1ccccc1	-13%	-2%	u	u	-24%	29µM*
COc1ccc(CCNC(=O)c2c(Nc3ccccc3C)sc(C(=O)c3ccccc3)c2N)cc1OC	x	u	9.2µM*	x	-39%	u
CCCc1nnc(NC(=O)Cc2coc3cc(C)cc(C)c23)s1	x	-13%	-23%	x	-22%	-18%
Cc1cc2ccc3ccccc3c2cc1CN(C)C	-1%	16µM*	u	x	-39%	u
CCOC(=O)c1c(C)[nH]c(CCC(=O)NC(C)c2ccccc2)c1C (stereo not drawn)	x	u	18µM*	x	5%	u
